Measured values as given in PubChem BioAssay AID1159580 (chemical genetic matrix, 2015).
About 2,000 (36%) of roughly 5,500 compounds were called active. Inconclusive results (about 18%) are left out. Cut-off read from the data, not from the text of the source: active = normalized growth mostly below about 0.91 (no sharp cut-off); inconclusive = no clear call, values can overlap the other calls; inactive = mostly above about 0.92. The list shows a part of the results.

Test: chemical genetic growth profiling, strain panel (AID 1159580);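 note: tested at 20 µM; growth read once vehicle control cultures reached saturation at 30 °C; 1 = growth at the plate median or of vehicle wells; lower values mean less growth of the strain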
Settings: growth OD

Measured: normalized growth

CN1C(CC(=O)c2ccccc2)CCCC1CC(O)c1ccccc1 (configuration not stated)
inactive: S. cerevisiae deletion strains, locus YJR075W, strain HOC1, hits give low values 0.998 | S. cerevisiae deletion strains, locus YKL009W, strain mrt4, hits give low values 0.994 | S. cerevisiae deletion strains, locus YKL068W, hits give low values 0.994 | S. cerevisiae deletion strains, locus YKL085W, strain MDH1 (second series), hits give low values 0.989 | S. cerevisiae deletion strains, locus YKL085W, strain MDH1, hits give low values 0.989 | S. cerevisiae deletion strains, locus YKL160W, strain elf1, hits give low values 1 | S. cerevisiae deletion strains, locus YKL190W, strain CNB1, hits give low values 1.01 | S. cerevisiae deletion strains, locus YKR001C, strain vps1, hits give low values 1 | S. cerevisiae deletion strains, locus YKR026C, strain gcn3, hits give low values 0.977 | S. cerevisiae deletion strains, locus YKR091W, strain srl3, hits give low values 0.975 | S. cerevisiae deletion strains, locus YLL001W, strain dnm1, hits give low values 0.967 | S. cerevisiae deletion strains, locus YLL026W, hits give low values 0.98 | S. cerevisiae deletion strains, locus YLL041C, strain sdh2, hits give low values 0.982 | S. cerevisiae deletion strains, locus YLR027C, strain aat2, hits give low values 0.965 | S. cerevisiae deletion strains, locus YLR039C, strain RIC1, hits give low values 1.04 | S. cerevisiae deletion strains, locus YLR058C, strain SHM2, hits give low values 1.01 | S. cerevisiae deletion strains, locus YLR102C, strain apc9, hits give low values 0.983 | S. cerevisiae deletion strains, locus YLR113W, strain HOG1, hits give low values 0.984 | S. cerevisiae deletion strains, locus YLR221C, strain rsa3, hits give low values 0.99 | S. cerevisiae deletion strains, locus YLR258W, strain gsy2, hits give low values 0.983 | S. cerevisiae deletion strains, locus YLR262C, strain YPT6 (second series), hits give low values 0.909 | S. cerevisiae deletion strains, locus YLR262C, strain YPT6, hits give low values 1.06 | S. cerevisiae deletion strains, locus YLR268W, strain sec22, hits give low values 0.928 | S. cerevisiae deletion strains, locus YLR320W, strain mms22, hits give low values 0.979 | S. cerevisiae deletion strains, locus YLR330W, strain CHS5, hits give low values 1 | S. cerevisiae deletion strains, locus YLR342W, strain FKS1 (second series), hits give low values 1.03 | S. cerevisiae deletion strains, locus YLR342W, strain FKS1, hits give low values 0.966 | S. cerevisiae deletion strains, locus YLR357W, strain rsc2, hits give low values 0.967 | S. cerevisiae deletion strains, locus YLR370C, strain arc18, hits give low values 0.962 | S. cerevisiae deletion strains, locus YLR371W, strain rom2, hits give low values 0.984 | S. cerevisiae deletion strains, locus YLR384C, strain iki3, hits give low values 0.974 | S. cerevisiae deletion strains, locus YLR418C, strain cdc73, hits give low values 0.957 | S. cerevisiae deletion strains, locus YML016C, strain PPZ1, hits give low values 1.01 | S. cerevisiae deletion strains, locus YML032C, strain rad52, hits give low values 0.973 | S. cerevisiae deletion strains, locus YML120C, strain ndi1, hits give low values 0.977 | S. cerevisiae deletion strains, locus YML124C, strain tub3, hits give low values 0.988 | S. cerevisiae deletion strains, locus YMR058W, strain fet3, hits give low values 0.969 | S. cerevisiae deletion strains, locus YMR078C, strain ctf18, hits give low values 0.991 | S. cerevisiae deletion strains, locus YMR125W, strain sto1, hits give low values 0.951 | S. cerevisiae deletion strains, locus YMR129W, hits give low values 0.976 | S. cerevisiae deletion strains, locus YMR205C, strain PFK2, hits give low values 0.971 | S. cerevisiae deletion strains, locus YMR223W, strain ubp8, hits give low values 0.993 | S. cerevisiae deletion strains, locus YMR231W, strain pep5, hits give low values 0.987 | S. cerevisiae deletion strains, locus YMR263W, strain SAP30, hits give low values 1.01 | S. cerevisiae deletion strains, locus YMR307W, strain GAS1, hits give low values 1.08 | S. cerevisiae deletion strains, locus YNL067W, strain RPL9B, hits give low values 0.986 | S. cerevisiae deletion strains, locus YNL071W, strain lat1, hits give low values 0.975 | S. cerevisiae deletion strains, locus YNL128W, strain TEP1, hits give low values 1.01 | S. cerevisiae deletion strains, locus YNL153C, strain GIM3, hits give low values 0.988 | S. cerevisiae deletion strains, locus YNL183C, strain NPR1, hits give low values 0.924 | S. cerevisiae deletion strains, locus YNL209W, strain ssb2, hits give low values 0.981 | S. cerevisiae deletion strains, locus YNL233W, strain BNI4, hits give low values 0.994 | S. cerevisiae deletion strains, locus YNL248C, strain rpa49, hits give low values 1.01 | S. cerevisiae deletion strains, locus YNL250W, strain rad50, hits give low values 0.981 | S. cerevisiae deletion strains, locus YNL271C, strain bni1, hits give low values 0.984 | S. cerevisiae deletion strains, locus YNL298W, strain CLA4, hits give low values 0.98 | S. cerevisiae deletion strains, locus YNL307C, strain MCK1, hits give low values 0.992 | S. cerevisiae deletion strains, locus YNL322C, strain KRE1 (second series), hits give low values 0.985 | S. cerevisiae deletion strains, locus YNL322C, strain KRE1, hits give low values 1.01 | S. cerevisiae deletion strains, locus YNR049C, strain mso1, hits give low values 0.973 | S. cerevisiae deletion strains, locus YNR052C, strain pop2, hits give low values 0.99 | S. cerevisiae deletion strains, locus YOL006C, strain TOP1, hits give low values 0.939 | S. cerevisiae deletion strains, locus YOL012C, strain htz1 0.951 | S. cerevisiae deletion strains, locus YOL147C, strain pex11, hits give low values 0.991 | S. cerevisiae deletion strains, locus YOR001W, strain rrp6, hits give low values 0.997 | S. cerevisiae deletion strains, locus YOR061W, strain CKA2, hits give low values 1.02 | S. cerevisiae deletion strains, locus YOR069W, strain VPS5, hits give low values 1.01 | S. cerevisiae deletion strains, locus YOR070C, strain gyp1, hits give low values 0.971 | S. cerevisiae deletion strains, locus YOR080W, strain dia2, hits give low values 0.988 | S. cerevisiae deletion strains, locus YOR083W, strain WHI5, hits give low values 1.01 | S. cerevisiae deletion strains, locus YOR106W, strain vam3, hits give low values 1 | S. cerevisiae deletion strains, locus YOR136W, strain idh2, hits give low values 0.993 | S. cerevisiae deletion strains, locus YOR144C, strain elg1, hits give low values 0.993 | S. cerevisiae deletion strains, locus YOR184W, strain ser1, hits give low values 0.988 | S. cerevisiae deletion strains, locus YOR231W, strain MKK1, hits give low values 0.978 | S. cerevisiae deletion strains, locus YOR265W, strain rbl2, hits give low values 0.973 | S. cerevisiae deletion strains, locus YOR270C, strain vph1, hits give low values 0.917 | S. cerevisiae deletion strains, locus YOR290C, strain snf2, hits give low values 0.951 | S. cerevisiae deletion strains, locus YOR316C, strain cot1, hits give low values 0.99 | S. cerevisiae deletion strains, locus YPL051W, strain arl3, hits give low values 0.998 | S. cerevisiae deletion strains, locus YPL055C, strain LGE1, hits give low values 1.01 | S. cerevisiae deletion strains, locus YPL078C, strain atp4, hits give low values 0.991 | S. cerevisiae deletion strains, locus YPL106C, strain sse1, hits give low values 0.954 | S. cerevisiae deletion strains, locus YPL240C, strain hsp82, hits give low values 0.998 | S. cerevisiae deletion strains, locus YPL241C, strain CIN2, hits give low values 1.01 | S. cerevisiae deletion strains, locus YPL256C, strain CLN2, hits give low values 0.938 | S. cerevisiae deletion strains, locus YPR119W, strain clb2, hits give low values 0.992 | S. cerevisiae deletion strains, locus YPR141C, strain kar3, hits give low values 0.992 | S. cerevisiae deletion strains, locus YPR163C, strain tif3, hits give low values 0.981 | S. cerevisiae deletion strains, locus YPR167C, strain met16, hits give low values 0.997 | S. cerevisiae deletion strains, strain wtn01, hits give low values 0.954 | S. cerevisiae strains, strain wild type, hits give low values 1.01
